{"source": "the supplement of paper PMC10981050", "note": "Values joined by “and” are separate entries in the source; they are usually repeats but may differ in a detail not shown here. Identical values can stand only once. Counter-ions that a name gives are not always drawn.", "data": [{"system": "K562", "assay": "cell viability relative to vehicle control; higher = less cytotoxic", "conditions": "10 µM; SRSF2 genotype: SRSF2 P95H/wt", "in_short": "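Four leukaemia lines, as CRISPR-edited mutant clones and isogenic wild-type clones, were tested against Selleck bioactive, kinase and epigenetic probe libraries after removal of identity-inconsistent compounds. Cells were exposed to a single 10 µM dose for 48 h, and CellTiter-Glo luminescence was then read. Viability was calculated relative to the on-plate vehicle control.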", "values": [{"smiles": "CCc1c(O)cc(O)c(C(=O)c2ccc(OCCN3CCOCC3)c(OC)c2)c1CC(=O)N(CCOC)CCOC", "cell viability": "20.4% and 29.7%"}, {"smiles": "O=C(NCCS(=O)(=O)c1ccc(C(F)(F)F)cn1)c1ccc(Cl)cc1", "cell viability": "103% and 96.6%"}, {"smiles": "Clc1ccc2c(c1)CCc1cccnc1C2=C1CCNCC1", "note": "[Desloratadine]", "cell viability": "90.9% and 102%"}, {"smiles": "Cc1ccc(C(=O)O)c(O)c1", "note": "[4-Methylsalicylic acid]", "cell viability": "107% and 102%"}, {"smiles": "CCC(=O)Nc1cccc(Oc2nc(Nc3ccc(N4CCN(C)CC4)cc3OC)ncc2Cl)c1", "cell viability": "90.9% and 97.3%"}, {"smiles": "CN(N=O)C(=O)NC1C(O)OC(CO)C(O)C1O", "note": "(stereo not given) [Streptozotocin (STZ)]", "cell viability": "103%"}, {"smiles": "C=CS(=O)(=O)NC1CCN(C(=O)CNc2cc(I)c(Cl)cc2OC)CC1", "note": "[K-Ras(G12C) inhibitor 9]", "cell viability": "22.4% and 31%"}, {"smiles": "CCCc1nn(C)c2c(=O)[nH]c(-c3cc(S(=O)(=O)N4CCN(C)CC4)ccc3OCC)nc12", "note": "[Sildenafil citrate]", "cell viability": "100% and 106%"}, {"smiles": "CNC(=O)Nc1ccc(-c2nc(N3CC4CCC(C3)O4)c3cnn(C4CCC5(CC4)OCCO5)c3n2)cc1", "cell viability": "40.7% and 42.8%"}, {"smiles": "CO/N=C(\\C(=O)N[C@@H]1C(=O)N2C(C(=O)O)=C(CSc3nc(C)c(CC(=O)O)s3)CS[C@H]12)c1csc(N)n1", "note": "[Cefodizime Sodium]", "cell viability": "96% and 90.5%"}, {"smiles": "COC(=O)C1=C(C)NC(C)=C(C(=O)OCCN2CCN(C(c3ccccc3)c3ccccc3)CC2)C1c1cccc([N+](=O)[O-])c1", "note": "(stereo not given) [Manidipine (Manyper)]", "cell viability": "75.7% and 63.9%"}, {"smiles": "Cc1cccc(CC(=O)N2CCc3c2ccc(-c2cn(C)c4ncnc(N)c24)c3F)n1", "cell viability": "75.2% and 84.4%"}, {"smiles": "CNC1CCCN(c2c(F)cc3c(=O)c(C(=O)O)cn(C4CC4)c3c2OC)C1", "note": "(stereo not given) [Balofloxacin]", "cell viability": "104% and 108%"}, {"smiles": "Cc1ccc(S(=O)(=O)NC(=O)NN2CC3CCCC3C2)cc1", "note": "(stereo not given) [Gliclazide (Diamicron)]", "cell viability": "95.8% and 105%"}, {"smiles": "CN1CC2c3ccccc3Oc3ccc(Cl)cc3C2C1", "note": "(stereo not given) [Asenapine maleate]", "cell viability": "88.3% and 92.2%"}, {"smiles": "CC[C@H]1OC(=O)[C@H](C)[C@@H](O[C@H]2C[C@@](C)(OC)[C@@H](O)[C@H](C)O2)[C@H](C)[C@@H](O[C@@H]2O[C@H](C)C[C@H](N(C)C)[C@H]2O)[C@](C)(O)C[C@@H](C)/C(=N\\OCOCCOC)[C@H](C)[C@@H](O)[C@]1(C)O", "note": "[Roxithromycin (Roxl-150)]", "cell viability": "104% and 106%"}, {"smiles": "CC(C)c1nc(CN(C)C(=O)N[C@H](C(=O)N[C@@H](Cc2ccccc2)C[C@H](O)[C@H](Cc2ccccc2)NC(=O)OCc2cncs2)C(C)C)cs1", "note": "[Ritonavir]", "cell viability": "89.2% and 88.4%"}, {"smiles": "Nc1nccc(Oc2ccc3c(C(=O)Nc4cccc(C(F)(F)F)c4)cccc3c2)n1", "cell viability": "86.8% and 94.3%"}, {"smiles": "N[C@@H](Cc1c[nH]c2ccc(O)cc12)C(=O)O", "note": "[5-hydroxytryptophan (5-HTP)]", "cell viability": "106% and 102%"}, {"smiles": "CCCOc1ccc2c(c1)CC[C@@H]1[C@@H]2CC[C@]2(C)[C@@H](OC)CC[C@@H]12", "note": "[Promestriene]", "cell viability": "86.2% and 89.4%"}, {"smiles": "CCOCCn1c(N2CCCN(C)CC2)nc2ccccc21", "note": "[Emedastine]", "cell viability": "100% and 96.7%"}, {"smiles": "COc1cc2c(c(OC)c1OC)-c1c(cc3c(c1OC)OCO3)C[C@H](C)[C@](C)(O)[C@H]2OC(=O)c1ccccc1", "note": "[Schisantherin A]", "cell viability": "102% and 111%"}, {"smiles": "COc1ccc2c(c1O)-c1c(O)c(OC)cc3c1[C@H](C2)[N+](C)(C)CC3", "note": "[Magnoflorine]", "cell viability": "97.9% and 97.3%"}, {"smiles": "NCc1c[nH]c(=S)n1[C@H]1CCc2c(F)cc(F)cc2C1", "note": "[Nepicastat hydrochloride]", "cell viability": "100% and 97.2%"}, {"smiles": "CC(=O)Nc1ccc(OC(=O)c2ccccc2OC(C)=O)cc1", "note": "[Benorylate]", "cell viability": "102%"}, {"smiles": "CCC(=O)NC[C@@H]1C[C@H]1c1cccc2c1CCO2", "note": "[Tasimelteon]", "cell viability": "92.1% and 87.6%"}, {"smiles": "COc1ncnc(NS(=O)(=O)c2ccc(N)cc2)c1OC", "note": "[Sulfadoxine (Sulphadoxine)]", "cell viability": "103% and 107%"}, {"smiles": "N[C@@H](Cc1cc(I)c(Oc2cc(I)c(O)c(I)c2)c(I)c1)C(=O)O", "note": "[Levothyroxine sodium]", "cell viability": "89.6% and 92.8%"}, {"smiles": "C=C(C)[C@@H]1CC[C@]2(C(=O)O)CC[C@]3(C)[C@H](CC[C@@H]4[C@@]5(C)CC[C@H](O)[C@@](C)(CO)[C@@H]5CC[C@]43C)[C@@H]12", "note": "[23-Hydroxybetulinic acid]", "cell viability": "93.7% and 96.8%"}, {"smiles": "C[C@]12C=CC(=O)C=C1CC[C@H]1[C@@H]3C[C@@H](O)[C@](O)(C(=O)CO)[C@@]3(C)C[C@H](O)[C@@]12F", "note": "[Triamcinolone (Aristocort)]", "cell viability": "107%"}, {"smiles": "O=C(O)C1=CO[C@@H](O[C@@H]2O[C@H](CO)[C@@H](O)[C@H](O)[C@H]2O)[C@H]2[C@@H]1C=C[C@]2(O)CO", "note": "[Monotropein]", "cell viability": "110% and 104%"}, {"smiles": "Cn1ncc(Cl)c1-c1cc(C(=O)N[C@H](CN)Cc2cccc(F)c2)sc1Cl", "cell viability": "49.3% and 45.9%"}, {"smiles": "Cc1ccc(OCC(O)C(C)NC(C)C)c2c1CCC2", "note": "(stereo not given)", "cell viability": "93.5% and 95.7%"}, {"smiles": "CN1CCCN(C(=O)c2cccc(-c3ccc(/C=C4/C(=O)Nc5ccc(Cl)cc54)o3)c2)CC1", "cell viability": "0.32%"}, {"smiles": "O=S(=O)(c1ccccc1)c1cnc2c(N3CCNCC3)cccc2c1", "cell viability": "93.9%"}, {"smiles": "CCn1c2ccccc2c2cc(Nc3ccnc(NCCCN4CCOCC4)n3)ccc21", "cell viability": "4.34% and 6.16%"}, {"smiles": "Cc1cn(-c2cc(NC(=O)c3ccc(C)c(Nc4nccc(-c5cnccn5)n4)c3)cc(C(F)(F)F)c2)cn1", "note": "[Radotinib]", "cell viability": "22.3% and 38.7%"}, {"smiles": "CCCOc1ccc2[nH]c(NC(=O)OC)nc2c1", "note": "[Oxibendazole]", "cell viability": "15.3% and 34.8%"}, {"smiles": "COCC1=C(C(=O)OC(C)OC(=O)OC(C)C)N2C(=O)[C@@H](NC(=O)/C(=N\\OC)c3csc(N)n3)[C@H]2SC1", "note": "(stereo not given in full) [Cefpodoxime proxetil]", "cell viability": "103% and 105%"}, {"smiles": "Oc1c(F)cc(-c2cnccc2-c2ccc(N3CCOCC3)cc2)cc1F", "cell viability": "101% and 106%"}]}]}
